A short description of assay [1]: sensitizers of A549 cells to miR-34 induction, primary screen, imaging, A549 dox-inducible miR-34, nuclei and caspase counts (AID 1347080). Particulars: A549 miR-34 inducible, Hoechst nuclei count, 48 h.
A short description of assay [2]: survival rescue of mitochondrial mutant cells in low glucose, primary screen, MELAS cybrids, Rieske KO mouse fibroblasts, CellTiter-Glo (AID 1508586;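 active = mean z-score across replicates of 1.96 or higher in either the MELAS or the Rieske mutant cell line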;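 note: z relative to plate mean and SD of compound and empty wells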).
In assay [3] the target is NAD(+) hydrolase SARM1 (Homo sapiens) (UniProt Q6SZW1). The experiment in a line: SARM1 TIR NADase inhibitors, cell lysate, NAD-Glo luminescence (AID 1508614;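 active = compound whose remaining NAD level is above about 45 nM, limit read from the data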;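 note: higher remaining NAD means stronger inhibition of SARM1 NADase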). Particulars: SAM-TIR HEK293T lysate NADase, at 1 µM, stronger effect = higher value.
NAD(+) hydrolase SARM1 (Homo sapiens), sequence (Q6SZW1 whole entry, looked up): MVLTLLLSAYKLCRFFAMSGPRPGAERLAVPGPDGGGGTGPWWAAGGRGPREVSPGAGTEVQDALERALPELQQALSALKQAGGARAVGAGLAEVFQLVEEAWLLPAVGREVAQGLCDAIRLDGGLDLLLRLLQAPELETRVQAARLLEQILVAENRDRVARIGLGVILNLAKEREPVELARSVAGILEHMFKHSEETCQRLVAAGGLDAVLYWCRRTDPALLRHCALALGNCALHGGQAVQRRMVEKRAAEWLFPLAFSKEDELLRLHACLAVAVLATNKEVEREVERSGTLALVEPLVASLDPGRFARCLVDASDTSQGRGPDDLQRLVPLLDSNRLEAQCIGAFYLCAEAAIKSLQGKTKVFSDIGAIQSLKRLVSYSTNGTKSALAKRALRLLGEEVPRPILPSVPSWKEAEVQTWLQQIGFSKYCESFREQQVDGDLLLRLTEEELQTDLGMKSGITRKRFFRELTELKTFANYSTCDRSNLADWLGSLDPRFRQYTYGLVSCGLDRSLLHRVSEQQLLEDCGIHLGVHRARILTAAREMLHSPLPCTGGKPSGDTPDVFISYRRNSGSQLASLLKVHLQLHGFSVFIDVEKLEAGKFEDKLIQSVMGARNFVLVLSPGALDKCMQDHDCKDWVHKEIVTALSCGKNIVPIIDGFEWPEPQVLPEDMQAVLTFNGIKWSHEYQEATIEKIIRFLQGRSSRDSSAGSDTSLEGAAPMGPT
The nature of assay [4]: viability rescue of complex I mutant cybrids, primary screen, cell-based, galactose medium, ATP luminescence (AID 1645843;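 active = z-score of at least 1.8 in each of two replicates, scored against plate mean and spread of sample wells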;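 note: positive z means more ATP and so rescue of galactose-driven cybrid death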). The following applies: complex I mutant cybrid cells, 72 h, stronger effect = higher value.
The mark [5] stands for this setting: stronger effect = lower value, cell number ratio, induced over uninduced.
[6] abbreviates: measured here: relative caspase fold change +Dox/-Dox.
The mark [7] stands for this setting: measured here: total cells with miR-34 induction, stronger effect = lower value.
Where [8] appears, read: measured here: total cells without miR-34 induction.
Setting [9] is: MELAS cybrid survival, CellTiter-Glo 48 h, stronger effect = higher value.
[10] abbreviates: Rieske KO mouse fibroblast survival, CellTiter-Glo 72 h.

Where “and” joins values, the source holds several entries; their conditions need not be identical. Equal values may be shown once. Some compounds were tested as several samples or in several runs, with calls that do not always agree. Calls of active or inactive are those of the source.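 Rule for the calls, unless noted: active = compounds whose cell count with miR-34 switched on is under 0.7 times the count with it off; inactive = the rest.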

As to `Cc1c(OCC(F)(F)F)ccnc1C[S@@](=O)c1nc2ccccc2[nH]1`, the fold change in assay [1] (setting [5]) is 0.977 (inactive); in assay [1] (setting [6]), 1.03. For the same molecule, the cell count is 7200 in assay [1] (setting [7]) and 7370 in assay [1] (setting [8]). The z-score in assay [2] (setting [9]) is -0.079 (inactive); in assay [2] (setting [10]), -0.121. Also, in assay [3], the remaining NAD was 53 nM (active).
As to `O=C(O)CNC(=O)c1cccc(O)c1`, the fold change was 0.865 (inactive) in assay [1] (setting [5]) and 0.603 in assay [1] (setting [6]). Further, the cell count worked out at 8440 in assay [1] (setting [7]) and 9760 in assay [1] (setting [8]). Also, the values for the z-score in assay [2] (setting [9]), in assay [2] (setting [10]) and in assay [4] were 0.669 (inactive), 0.0478 and 0.945 (inactive), respectively.
As for `COc1ccc(-c2cc(-n3cccn3)ncn2)c(-n2cccn2)c1`, the fold change in assay [1] (setting [5]) was 0.922 (inactive); in assay [1] (setting [6]), 1.07. The cell count in assay [1] (setting [7]) turned out to be 8340; in assay [1] (setting [8]) it was 9050. In addition, the z-score in assay [2] (setting [9]) is -0.554 (inactive); in assay [2] (setting [10]), 0.208; in assay [4], -0.595 (inactive).
For the molecule `CCn1ccnc1CN(C)C(=O)c1cc(-c2cnc(N)nc2)nc2c(C)cccc12`, the fold change in assay [1] (setting [5]) was 0.899 (inactive); in assay [1] (setting [6]), 1.48. For the same molecule, the cell count in assay [1] (setting [7]) came to 8320; in assay [1] (setting [8]), 9260. Besides, the z-score in assay [2] (setting [9]) is -1.11 (inactive); in assay [2] (setting [10]) it was 1.17; in assay [4], 1.16 (inactive).
Consider `CCOC(=O)C1=C(C)NC(C)=C(C(=O)OCC)C1c1ccccc1C=CC(=O)OC(C)(C)C`, for which the fold change in assay [1] (setting [5]) is 0.635 (active) and 0.971 (inactive); in assay [1] (setting [6]) it was 1.57 and 0.602. Besides, the cell count in assay [1] (setting [7]) is 2050 and 7220; in assay [1] (setting [8]), 3220 and 7430. The z-score in assay [2] (setting [9]) was -0.107 (inactive); in assay [2] (setting [10]) it was -0.188; in assay [4] it was -1.44 (inactive).

The values are drawn from PubChem BioAssay.
